Bioassay records from PubChem.
LDHA inh: qHTS assay for inhibitors of human lactate dehydrogenase; L-lactate dehydrogenase A chain (Homo sapiens), P00338; purified LDHA, NADH/diaphorase-resazurin fluorescence; hits give low values; activity change, % (values are at about 110 or 230 µM); 0.15% of 480,000 active; in the data active = activity change below about -30%; inconclusive = mostly about -25% to -30%
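Remaining NADH was detected by diaphorase (0.133 mg/mL) converting 37 µM resazurin to fluorescent resorufin, read at 0 and 20 minutes. The preceding 5-minute room-temperature reaction used 2 nM LDHA, 0.2 mM sodium pyruvate and 0.06 mM NADH at pH 7.4.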
TDP43 rescue: qHTS of TDP-43 Inhibitors | AID 652104, 2013 | Potency, µM (top dose mostly 46.1 µM), most hits filed as activators | TDP-43 expressing yeast growth rescue, BacTiter-Glo, 24 h | 1.8% of 410,000 active; note: nearly all actives have a fitted effect of over 50% in size
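Growth rescue of TDP-43-toxic yeast measured as ATP luminescence (BacTiter-Glo). Cells grown to mid-log in raffinose, induced in galactose at OD600=0.02, exposed to compound 24 hr at 30 deg C.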
mIDH1 inhibitor: qHTS for Inhibitors of mutant isocitrate dehydrogenase 1 (IDH1): qHTS | Isocitrate dehydrogenase [NADP] cytoplasmic (Homo sapiens), O75874 | AID 602179, 2012 | 0.093% of 390,000 active | Potency, µM (highest dose often 76.6 µM), usual class: inhibitors | IDH1-R132H enzyme, NADPH consumption, diaphorase/resazurin fluorescence; note: nearly all actives have a fitted effect of over 65% in size
Target sequence (O75874 whole entry R132H, stated change not applied): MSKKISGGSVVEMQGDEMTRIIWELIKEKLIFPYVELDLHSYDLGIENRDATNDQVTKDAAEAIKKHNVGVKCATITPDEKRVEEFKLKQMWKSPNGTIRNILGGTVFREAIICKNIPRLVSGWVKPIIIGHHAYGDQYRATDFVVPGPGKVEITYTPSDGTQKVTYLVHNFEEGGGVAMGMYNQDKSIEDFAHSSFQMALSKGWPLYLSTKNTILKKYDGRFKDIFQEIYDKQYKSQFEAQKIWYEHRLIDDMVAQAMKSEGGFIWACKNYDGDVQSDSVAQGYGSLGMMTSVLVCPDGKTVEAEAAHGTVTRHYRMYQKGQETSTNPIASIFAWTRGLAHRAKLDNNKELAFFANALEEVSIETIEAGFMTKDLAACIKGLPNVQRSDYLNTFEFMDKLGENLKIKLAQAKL
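IDH1-R132H (0.5 ug/mL dispensed) in pH 7.5 Tris buffer was preincubated 30 min with compound, then given a substrate mix of 0.016 mM NADPH and 2 mM alpha-KG for 80 min at room temperature; remaining NADPH was read by diaphorase/resazurin fluorescence.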
FUS yeast rescue: qHTS for Suppressors of FUS Proteinopathy: Primary screen using FUS-linked yeast assay | S. cerevisiae FUS-expressing, growth rescue, OD600, 24 h | Potency, µM (series often up to 76.6 µM), usual class: activators | 0.24% of 390,000 active | AID 1347120, 2019; note: nearly all actives have a fitted effect of over 55% in size
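Galactose (2%) drives FUS expression in yeast precultured in raffinose; seeding density OD 0.005. Test compounds incubated 24hr at 30C and 99% humidity before absorbance at 600 nm was measured.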
Abeta yeast res: qHTS for compounds that reverse cellular toxicity of Amyloid beta (A-beta) peptide in yeast: Primary Screen; yeast expressing A-beta42, growth rescue, OD600, 48 h; response scale: 0% DMSO, 100% iron-clioquinol control; Potency, µM (doses to about 46.1 µM), most hits filed as activators; 0.063% of 410,000 active; AID 1347071, 2019; note: nearly all actives have a fitted effect of over 55% in size
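Growth rescue measured by 600 nm absorbance after 48 h yeast culture at 30 C with compound. Values normalized between DMSO and an equimolar ferric chloride plus clioquinol control.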
aSyn yeast inh: qHTS of alpha-syn Inhibitors. Yeast expressing alpha-synuclein, growth rescue, BacTiter-Glo, 24 h. 0.14% of 370,000 active. Potency, µM (highest dose often 46.1 µM), actives largely listed as activators; note: nearly all actives have a fitted effect of over 65% in size
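Rescue of yeast growth: cells expressing toxic alpha-synuclein, induced in galactose at OD600 0.02, incubated with compound 24 h at 30 C. ATP luminescence quantified growth; inhibitors of toxicity appear as activators.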
Numbers stand for hits; - = inactive; ? = inconclusive; . = no result shown; [ ] = dose if it differs, or a comment. In the library only some 2% were active in any assay of this set; here they are far more common. Unless noted, calls come from the whole dose curve; as a rule, active = well fitted curve in the direction sought with a large enough effect; inconclusive = small, poorly fitted or top-dose-only effect, or another doubt; inactive = no such curve, though single readings can be large; an effect the other way counts as inactive or inconclusive.

SMILES	LDHA inh	TDP43 rescue	mIDH1 inhibitor	FUS yeast rescue	Abeta yeast res	aSyn yeast inh
CCC(C)c1ccc(NC(=O)C2CCCN(c3ncccn3)C2)cc1 (configuration not stated)	-	13µM	-	-	-	.
CCN(C(=O)C1CCN(c2nc(-c3ccc(OC)cc3)no2)CC1)c1ccccc1	-	?	-	?	-	-
Cn1c(COc2cccc(C(F)(F)F)c2)nnc1SCc1c(F)cccc1Cl	-	.	.	.	.	.
Nc1ncnc2oc(-c3ccco3)c(-c3ccco3)c12	-	-	-	-	-	13µM
CN1CCN(c2oc(-c3ccc(Cl)cc3)nc2C#N)CC1	-	.	.	.	.	.
CC1COCCN1C(=O)Cn1cnc2sccc2c1=O (configuration not stated)	-	.	.	.	.	.
O=C(Cc1ccccc1F)Nc1nc(-c2cccs2)cs1	-	12.6µM	-	-	-	-
N#CNC(=O)c1ccc(-n2cccc2/C=C2\NC(=O)N(CC(=O)Nc3ccc(Cl)cc3)C2=O)cc1	-	.	.	.	.	.
Nc1ccc2nc(-c3ccc(-c4nc5ccc(N)cc5[nH]4)cc3)[nH]c2c1	-	14.1µM	-	-	?	-
COc1ccc(NC(=O)C(Cl)=C(Cl)Cl)cn1	-	13µM	-	-	-	-
CCCC1CCC(c2ccc(C(N)=O)cc2)CC1 (configuration not stated)	-	-	-	-	-	-
CC(=O)N/N=C/c1c(C)[nH]n(-c2ccccc2)c1=O	-	-	-	-	-	-
Cc1ccc2c(c1C)NC(=O)CC2c1ccc(Cl)cc1Cl (configuration not stated)	-	35µM	-	-	-	.
N/C(=N\OC(=O)c1ccc2c(c1)OCO2)c1cccc(Br)c1	-	6.31µM	-	-	-	-
O=C(c1ccc(-n2cccn2)cc1)N1CCc2c([nH]c3ccccc23)C1c1ccccn1 (configuration not stated)	-	?	-	?	?	?
O=C(Cn1ncc2c1-c1ccccc1OC2)Nc1cccc(Cl)c1	-	?	-	-	-	-
COc1ccc(Br)cc1/C=C/C(=O)Nc1ccc2ccccc2c1	-	-	-	-	-	-
O=C(NCc1cccc(Cl)c1)c1ccc2c(Cl)c3c(nc2c1)CCCC3	-	11.2µM	-	-	-	.
Nc1ccccc1SCC(O)Cn1ccc2ccccc21 (configuration not stated)	-	17.8µM	-	-	-	?
CCC(NC(=S)NCc1ccc(F)cc1)c1ccccc1 (configuration not stated)	-	-	-	-	11µM	-
O=C(O)c1cccc2c1C(=O)N(CC1CCCO1)C2 (configuration not stated)	-	-[9.22 µM]	-	-	-	-
Cc1ccccc1OCCCCn1c(C2CC(=O)N(c3ccccc3Cl)C2)nc2ccccc21 (configuration not stated)	-	11.2µM	-	-	?	.
Cn1cc(C2Nc3ccccc3C(=O)N2c2ccc(Cl)cc2)c(=O)n(C)c1=O (configuration not stated)	-	.	.	.	.	.
CC(C)(C)c1ccccc1NC(=O)c1ccc2ccccc2n1	-	.	.	.	.	.
O=C(NCc1cccc(Cl)c1)c1ccc2c(c1)OCCO2	-	10µM	-	-	-	-
CCCCc1nc2sc3c(NCC(C)O)ncnc3c2c2c1CCC2 (configuration not stated)	-	.	.	.	.	.
COc1ccc(NC(=O)C2CCCN(c3ncccn3)C2)cc1 (configuration not stated)	-	-	-	-	-	-
COc1cccc(NC(=O)CN(CCc2ccccc2)S(=O)(=O)c2ccc(Cl)cc2)c1	-59	-	-	-	-	.
O=S1(=O)C=C(Sc2nn(-c3ccccc3)c(=S)s2)c2ccccc21	-	.	.	.	.	.
Cc1cc(C)n2nc(SCc3cccc(F)c3)nc2n1	-	18µM	-	-	-	-
